From PubChem BioAssay
GLP-1R inv ag: qHTS of GLP-1 Receptor Inverse Agonists (Inhibition Mode). HEK293 GLP-1R CRE-luciferase, luminescence, 24 h; GLP-1R form is constitutively active. Potency, µM (series often up to 38.3 µM), inactives show at the highest dose activity change, negative = inhibition, most hits filed as inhibitors. AID 624417, 2012. 1.6% of 410,000 active; note: % is set by controls: 0 for no effect and ±100 for the full control effect; nearly all actives have a fitted effect of over 55% in size
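Inverse agonists were sought by their lowering of basal cAMP reporter luciferase output in HEK293 cells stably carrying constitutively active human GLP-1R, after 24 h compound treatment.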
GLP-1R agonist: qHTS of GLP-1 Receptor Agonists; Glucagon-like peptide 1 receptor (Homo sapiens), P43220; HEK293 GLP-1R CRE-luciferase, luminescence, 4-6 h; cells express a hypersensitive GLP-1R form; Potency, µM (top dose mostly 45.6 µM), inactives show at the highest dose activation, actives largely listed as activators; 0.007% of 380,000 active; AID 624172, 2012; note: % of control where 0% means no effect
PTHR1 ag: qHTS for PTHR1 Agonists: Primary Screen. Parathyroid hormone/parathyroid hormone-related peptide receptor (Homo sapiens), Q03431. HEK293 GP2 PTHR1 cells, GloSensor cAMP luminescence, 1 h. Potency, µM (series often up to 115 µM), inactives show top-dose activation, actives largely listed as activators. 0.075% of 410,000 active. AID 743266, 2014; note: nearly all actives have a fitted effect of over 55% in size
Target sequence (Q03431 whole entry, looked up): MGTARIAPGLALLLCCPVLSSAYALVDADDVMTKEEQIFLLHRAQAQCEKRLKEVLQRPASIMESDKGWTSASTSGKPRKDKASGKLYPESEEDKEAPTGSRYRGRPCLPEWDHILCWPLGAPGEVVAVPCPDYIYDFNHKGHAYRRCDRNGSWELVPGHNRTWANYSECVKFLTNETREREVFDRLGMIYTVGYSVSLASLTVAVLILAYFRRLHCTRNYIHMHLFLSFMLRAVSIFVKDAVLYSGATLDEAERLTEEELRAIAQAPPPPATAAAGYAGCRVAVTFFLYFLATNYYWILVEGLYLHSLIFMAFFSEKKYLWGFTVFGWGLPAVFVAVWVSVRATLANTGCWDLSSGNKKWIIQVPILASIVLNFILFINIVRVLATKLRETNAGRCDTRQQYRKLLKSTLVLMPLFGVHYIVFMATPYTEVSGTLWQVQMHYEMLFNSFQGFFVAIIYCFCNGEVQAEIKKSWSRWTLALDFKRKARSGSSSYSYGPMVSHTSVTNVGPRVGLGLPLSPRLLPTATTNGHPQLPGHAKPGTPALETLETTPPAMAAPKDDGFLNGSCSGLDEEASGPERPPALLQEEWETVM
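HEK-293-derived GP2 cells expressing PTHR1 and a GloSensor cAMP reporter, 3,000/well, plated overnight, given luciferin plus IBMX (each 0.5 mM as added) for 1 h at 37 °C, then compound for 1 h at 37 °C. Luminescence was read after 15 min at room temperature.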
HEK293 tox: qHTS of GLP-1 Receptor Inverse Agonists: Cytotox Screen; Potency, µM (highest dose often 38.3 µM), for inactives: top-dose activity change, negative = inhibition, actives largely listed as inhibitors; 0.13% of 410,000 active; HEK293 cAMP-luciferase reporter cells, luminescence, 24 h; AID 624418, 2012;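 note: loss of luciferase light is scored as toxicity; % is set by controls: 0 for no effect and ±100 for the full control effect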
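Seeding density was 200 cells/uL; after overnight-length (12 h) culture, 23 nL compounds went on for 24 h at 37 °C. Readout used a luciferase detection reagent, luminescence taken after 12 min at room temperature.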
Active calls of the source: *; i = inactive; ? = inconclusive; . = no result given; [ ] = another dose, or the depositor's remark. This is a sample that favours compounds with a hit; in the whole collection about 1.7% have one here. Calls come from the whole dose curve; as a rule, active = well fitted curve in the direction sought with a large enough effect; inconclusive = small, poorly fitted or top-dose-only effect, or another doubt; inactive = no such curve, though single readings can be large; an effect the other way counts as inactive or inconclusive. Potency is the fitted concentration of half-maximal effect.

SMILES | GLP-1R inv ag | GLP-1R agonist | PTHR1 ag | HEK293 tox
Cc1cccc2cc(CN(CCCO)C(=O)Nc3cccc(Cl)c3)c(=O)[nH]c12 | 11µM* | 6% | -24%[57.5 µM] | -12%
Oc1ccccc1C1SC(c2ccccc2O)SC(c2ccccc2O)S1 (stereo unspecified) | 1.1µM* | 0% | i | ?
CC(C)c1ccc(OCC(O)CN2CCN(c3ccccc3)CC2)cc1 (stereo unspecified) | 10µM* | 8% | -9% | ?
CCCN1CCN(S(=O)(=O)c2ccc3c(c2)NC(=O)C(C)S3)CC1 (stereo unspecified) | -20% | -2% | -16% | -12%
Cc1nc(SCC(=O)NCC(F)(F)F)c2c(-c3cccs3)csc2n1 | ? | -5% | -76% | -9%
Cc1cc(NCCCN)nc(-c2ccccc2O)n1 | 10µM* | -5% | 15%[57.5 µM] | -16%
OC(COCC1COc2ccccc2O1)CN1CCc2ccccc2C1 (stereo unspecified) | 10µM* | -4% | i | -15%
COc1ccccc1CNC(=O)C1CCCN(c2nnc(-n3c(C)ccc3C)s2)C1 (stereo unspecified) | -2% | . | i | 0%
C=CCn1c(SCc2ccc(C(=O)Nc3nccs3)cc2)nnc1-c1ccc(C)c(Cl)c1 | 4.5µM* | -6% | -52% | ?
O=C(Nc1ccccc1Sc1ccccc1)c1ccccc1 | 11µM* | 5% | -9%[57.5 µM] | 22%
COc1ccccc1N1CCN(C(=O)COc2cccc(C)c2C)CC1 | 7.1µM* | 14% | -5% | -3%
Cc1ccccc1C(=O)Nc1nc(-c2ccc(Br)cc2)ns1 | ? | . | -11% | -20%
COc1cccc(N2CCN(C(=O)c3ccc(NC(=O)c4nsc5ccccc45)cc3)CC2)c1 | 8.9µM* | . | -93% | 0%
Cc1cc(C)c(S(=O)(=O)N2CCN(C(=O)CCOc3ccccc3C)CC2)c(C)c1 | -3% | 1% | -35% | -6%
COc1ccc(C(=O)/C=C/c2cn(CC(O)CN3CCc4ccccc43)c3ccccc23)cc1OC (stereo unspecified) | 10µM* | . | -2% | -23%
CCN(CC)CC(=O)N1c2ccccc2Sc2ccccc21 | -8% | -4% | i | -3%
CSc1nc2sc3c(c2c(=O)n1CC(C)C)CC(C)(C)OC3 | ? | 1% | i | 5%
CSC(=S)N/N=C/c1ccc(N(C)C)cc1 | -10% | 3% | i | -21%
c1ccc(-n2ncc3c(NC4CCCCCC4)ncnc32)cc1 | 5.6µM* | 11% | -1% | -19%
Oc1cccc(C2c3[nH]c4ccccc4c3CCN2Cc2ccoc2)c1 (stereo unspecified) | ? | -1% | -8% | -7%
COc1ccc(NC(=O)Cn2nnc(-c3ccccc3NS(=O)(=O)c3ccccc3)n2)cc1 | 7.1µM* | -2% | -34% | -1%
O=C(NCc1ccco1)c1ccc2c(c1)N(Cc1cccc(Cl)c1)C(=O)c1ccccc1S2=O (stereo unspecified) | 1% | . | -21% | -6%
CC(C)[C@H](CO)N(Cc1cccc(F)c1)c1nc(Nc2cccc(Cl)c2)c2ncn(C(C)C)c2n1 | 4µM* | 2% | i | 18%
O=c1c(=O)n(-c2cccc(Cl)c2)ccn1Cc1cccc(F)c1 | -28% | . | ? | -22%
O=C(NCCc1ccccc1)c1ccc2c(c1)N(Cc1ccc(Cl)cc1)C(=O)CS2 | ? | -6% | -39% | -2%
SMILES | GLP-1R inv ag | GLP-1R agonist | PTHR1 ag | HEK293 tox
NNc1ncnc2c1cnn2-c1ccccc1 | 10µM* | 13% | -7%[57.5 µM] | ?
COc1ccc(NC(=S)NNc2ccc([N+](=O)[O-])cc2S(=O)(=O)Nc2ccc(C)cc2C)cc1 | ? | -1% | -23% | ?
CO/N=C1/CC2(CC3CC(C/C=C(/C)CC(C)/C=C\C=C4\COC5C(O)C(C)=CC(C(=O)O3)C45O)O2)OC(/C(C)=C/C(C)C)C1C (stereo unspecified) | . | -4% | . | .
O=C(NC(NC(=S)Nc1c(Cl)cccc1Cl)C(Cl)(Cl)Cl)c1cccc([N+](=O)[O-])c1 (stereo unspecified) | 5µM* | -25% | -52% | 13µM*
O=c1cc(NCCCO)c2ccccc2o1 | -3% | -7% | i | -8%
Cc1ccc2nc(N(CCCN(C)C)C(=O)c3cc(-c4cccs4)nc4ccccc34)sc2c1 | 2.5µM* | 4% | i | ?
CN(C)C(CNC(=O)c1cccc(S(=O)(=O)N2CCN(c3ccccc3)CC2)c1)c1ccccc1 (stereo unspecified) | ? | 2% | -33% | 4%
COc1ccc(N2CCN(CC(=O)Nc3ccc(SC(F)F)cc3)CC2)cc1 | 10µM* | -6% | -35% | -6%
CCCC1=Nc2cc(C(=O)NCc3ccc(OC)cc3)ccc2Sc2ccc(C)cc21 | 4.5µM* | -4% | -19% | -25%
O=C(CSCc1cnn(-c2ccccc2)c1-n1cccc1)NCc1ccccc1F | 13µM* | . | -79% | 1%
CCCC(=O)O[C@@H]1C[C@@H](C)N(C(=O)c2ccccc2)c2ccc(C)cc21 | 10µM* | -1% | -2% | -2%
CCOC(=O)C1=C(C)NC(C)=C(C(=O)OCC)C1c1cccs1 | -26% | -1% | -16% | 6%[1.53 µM]
CCn1c(CNc2ccc(Cl)cc2)nnc1SCc1ccccc1 | 11µM* | -13% | -8%[57.5 µM] | -4%
FC(F)(F)c1cccc(NC(=S)NC(c2ccccc2)c2ccccc2)c1 | 2.8µM* | 5% | -26% | 8%
COc1ccc(N2CCN(C(=O)CSc3nnc(-c4cccnc4)n3-c3ccccc3)CC2)cc1 | 11µM* | 2% | -21%[57.5 µM] | 8%
COc1ccccc1C(=O)n1nc(-c2ccccc2)nc1NCc1ccc(Cl)cc1 | 4% | 3% | i | -1%
COc1ccc(CN([C@H](CO)CC(C)C)S(=O)(=O)N(Cc2ccccc2)[C@H](CO)CC(C)C)cc1 | 4.5µM* | -10% | ? | ?
Cc1[nH]nc2c1-c1nc3ccccc3nc1C(C)(C)C2 | 2% | 10% | 28µM* | 4%
O=C(CSc1nc2ccsc2c(=O)n1-c1ccc(Br)cc1)NCc1ccccc1 | 1% | . | i | -3%
O=C(Cn1cc(S(=O)(=O)Cc2cccc(Cl)c2)c2ccccc21)Nc1ccccc1C(F)(F)F | -17% | . | -18% | -1%
CCCC[C@@H](CC)COC(=O)C[C@H](C(=O)OC[C@H](CC)CCCC)S(=O)(=O)O | . | -1% | . | .
Cc1nn2c(N3CCN(CCO)CC3)c3c(nc2c1-c1ccccc1)CCCC3 | 3.5µM* | 26% | -6% | 0%
COc1ccc2c(c1)c1c(c(=O)n(-c3ccccc3C)c(=O)n1CC(N)=O)n2C | -8% | -1% | -14% | 15%
CCOc1ccccc1NC(=O)CSc1nc2c(oc3ccccc32)c(=O)n1C(C)C | 17% | . | i | 2%
CCN1CCN(C(=O)Cn2ncc3c4ccccc4n(Cc4c(C)cc(C)cc4C)c3c2=O)CC1 | -14% | . | -16% | -9%
Cc1cccc(NC(=O)Cn2cc(S(=O)(=O)N3CCCC3)c(S(=O)(=O)N3CCCC3)c2)c1C | 2% | . | i | 16%
